{"source": "PubChem BioAssay (NCI)", "note": "About 83,000 compounds went through this panel and 20% of them were active in at least one assay; those are over-represented in the sample as a whole.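 Cell lines were cultured in 96-well plates, exposed to a single compound concentration, and assessed for percent growth 48 hours later.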 Unmarked numbers belong to inactive results. Activity calls are given as the source filed them. Rule for the calls: active = growth percent below 10; inactive = the rest."}
{"test_system": "KM12 colon", "assay": "NCI-60 one-dose screen, 48 h (100 = growth as untreated, 0 = no growth, -100 = all killed)", "conditions": "10 µM"}
{"smiles": "COc1ccc(-c2onc(N)c2-c2cc(OC)c3c(c2)OCO3)cc1", "growth": "21.8%"}
{"smiles": "C[C@]12CC[C@@H]3c4ccc(O)cc4CC[C@H]3[C@@H]1CC[C@@H]2NS(=O)(=O)c1ccc(C(F)(F)F)cc1", "growth": "47.5%"}
{"smiles": "O=C(CSc1nnc(-c2ccc(Cl)cc2)o1)Nc1ccc(C(=O)/C=C/c2ccc(Cl)cc2)cc1", "growth": "97.8%"}
{"smiles": "Cc1cc(CCNC=O)c(C)c2c1sc1ccccc12", "growth": "103%"}
{"smiles": "COc1cc2cc(Oc3ccc(NC(=O)c4ccc(Cl)c(C(F)(F)F)c4)cc3)c(C)nc2cc1OC", "growth": "19.7%"}
{"smiles": "CC(C)(C)c1ccc(S(=O)(=O)N[C@H]2CC[C@H]3[C@@H]4CCc5cc(O)ccc5[C@H]4CC[C@]23C)cc1", "growth": "39.2%"}
{"smiles": "COc1cc2cc(Oc3ccc(NC(=O)c4cccc(C(F)(F)F)c4)cc3)c(C)nc2cc1OC", "growth": "25.8%"}
{"smiles": "COc1ccc(/C=C2\\CCCC3=C2NC(N)=NC3c2ccc(OC)c(OC)c2)cc1OC", "note": "(stereo unspecified)", "growth": "32.1%"}
{"smiles": "Cc1c(Cl)cccc1NC(=O)CN1CCOCC1", "growth": "97.3%"}
{"smiles": "CC(C)(C)OC(=O)N1CCc2c(sc3ncnc(N/N=C/c4ccc(Br)cc4)c23)C1", "growth": "46.6%"}
{"smiles": "CCCCc1oc2ccccc2c1C(=O)c1cc(I)c(OCCN(CC)CC)c(I)c1", "growth": "-47.6% (active)"}
{"smiles": "CCc1c2c(nc3ccc(OC(=O)N4CCC(N5CCCCC5)CC4)cc13)-c1cc3c(c(=O)n1C2)COC(=O)[C@]3(O)CC", "growth": "53.1%"}
{"smiles": "NS(=O)(=O)Oc1ccc(-c2ccc3sccc3c2)cc1", "growth": "101%"}
{"smiles": "O=C(Nc1ccc(OS(=O)(=O)c2ccccc2)cc1)C1CCCCC1", "growth": "88.5%"}
{"smiles": "S=c1cnc2ccccc2[nH]1", "growth": "93.9%"}
{"smiles": "COc1cc(-c2nn(-c3cccc(NC(=O)NCCNC(=O)c4cccc(C(F)(F)F)c4)c3)cc2-c2ccncc2)ccc1Cl", "growth": "18.9%"}
{"smiles": "C[C@@H](O)[C@H]1C(=O)N2C(C(=O)O)=C(SCCN=CN)C[C@H]12", "growth": "9.33% (active)"}
{"smiles": "CC[C@@H](C(=O)[C@@H](C)[C@@H](O)[C@H](C)[C@@H]1O[C@@H]([C@@H](CC)C(=O)O)CC[C@@H]1C)C1O[C@]2(C=CC(=O)[C@]3(CC[C@@](C)([C@H]4CC[C@](O)(CC)[C@H](C)O4)O3)O2)[C@H](C)C[C@@H]1C", "note": "(stereo partly specified)", "growth": "36%"}
{"smiles": "CCC(c1ccc(OC)cc1)C(CC)c1ccc(O)c(CN2CCN(C)CC2)c1", "note": "(stereo unspecified)", "growth": "53.9%"}
{"smiles": "COc1ccc(C(=O)N2C=Cc3ccccc3C2C#N)cc1", "note": "(stereo unspecified)", "growth": "89.6%"}
{"smiles": "Cc1cc(SC#N)cc(C(C)(C)C)c1O", "growth": "105%"}
{"smiles": "COc1ccc(-c2n[nH]nc2-c2cc(OC)c3c(c2OC)OCO3)cc1", "growth": "31.9%"}
{"smiles": "CN1C(C(=O)Nc2ccccn2)=C(O)c2sc(Cl)cc2S1(=O)=O", "growth": "104%"}
{"smiles": "Clc1ccc2c(c1)C(N1CCNCC1)=Nc1ccccc1O2", "growth": "51.9%"}
{"smiles": "CC(C)(C)c1ccc(S(=O)(=O)N[C@H]2CC[C@H]3[C@@H]4CCc5cc(O)c([N+](=O)[O-])cc5[C@H]4CC[C@]23C)cc1", "growth": "77.1%"}
{"smiles": "COc1cc(-c2csc(NC(=O)Nc3ccc(Cl)c(C(F)(F)F)c3)n2)cc(OC)c1OC", "growth": "9.25% (active)"}
{"smiles": "Brc1ccc2c(c1)-c1ccccc1C1=NCCN12", "growth": "10.9%"}
{"smiles": "CC(C)N(CCOc1cccc(-c2nc3sccn3c2-c2ccnc(S(C)(=O)=O)n2)c1)C(C)C", "growth": "87.8%"}
{"smiles": "Cc1ccc(/C=C/C(=O)C(=O)/C=C/c2ccc(C)cc2)cc1", "growth": "93.8%"}
{"smiles": "O=C(Nc1cc(Cl)cc2c1-c1ccc(Cl)cc1C2O)C(Cl)Cl", "note": "(stereo unspecified)", "growth": "76.4%"}
{"smiles": "COc1cc(Cc2cc(-c3ccccc3)n[nH]c2=O)cc(OC)c1OC", "growth": "48.8%"}
{"smiles": "Cc1cc(C(C#N)c2ccc(Cl)cc2)c(Cl)cc1NC(=O)c1cc(I)cc(I)c1O", "note": "(stereo unspecified)", "growth": "34%"}
{"smiles": "C/C=C/C1=CN2C(=O)c3cc(OC4OC(C)C(NC)C(C)(O)C4O)c(C)c(O)c3N=C[C@@H]2C1", "note": "(stereo partly specified)", "growth": "-60.7% (active)"}
{"smiles": "CNC(=O)c1c(I)c(NC(C)=O)c(I)c(C(=O)O)c1I", "growth": "109%"}
{"smiles": "COc1ccc(Nc2cnc3cc(NS(=O)(=O)c4ccc(C)cc4)ccc3n2)cc1", "growth": "71.3%"}
{"smiles": "COc1cc(-c2nn(-c3ccc(NC(=O)NCCCNC(=O)c4ccccc4)cc3)cc2-c2ccncc2)ccc1Cl", "growth": "20%"}
